POLH inh: blocks human DNA polymerase eta activity; recombinant Pol eta, fluorescent DNA replication assay; AID 588591; Potency, µM (doses to about 114 µM), for inactives: at the top dose activity change, negative = inhibition, hits mostly inhibitors; 390,000 compounds, 1.2% hits; also: potency is read from the fitted curve at half-maximal effect; % is scaled to controls: 0 for no effect and ±100 for the full control effect
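Fluorescent replication assay: 50 nM final substrate added after a 15 min room-temperature compound preincubation with 10 nM enzyme. Signal taken at 0 min and again at 10 min.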
POLI inh: blocks human DNA polymerase iota activity; Q9UNA4; Pol iota fluorescent replication assay, 10 min; Potency, µM (titrated, usually from 115 µM), for the others: at the top dose activity, negative = inhibition, most hits filed as inhibitors; 390,000 compounds, 1% hits; AID 588590; also: potency is read from the fitted curve at half-maximal effect
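Fluorescent replication assay read twice, at 0 min and 10 min after adding 50 nM (final) substrate. Enzyme (10 nM) and compounds were first incubated 15 min at room temperature; enzyme-free buffer wells were negative controls.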
Pol kappa inh: inhibitors of human DNA polymerase kappa. Q9UBT6. purified Pol kappa, fluorescent DNA synthesis assay, 10 min. Potency, µM (highest dose often 107 µM), without a hit: top-dose activity, negative = inhibition, most hits filed as inhibitors. 400,000 compounds, 0.53% hits; also: potency is read from the fitted curve at half-maximal effect; % is scaled to controls: 0 for no effect and ±100 for the full control effect
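50 nM final substrate added after 15 min RT preincubation of 10 nM Pol kappa with compound; fluorescence read at 0 and 10 min.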
WRN inhibitor: WRN helicase (human) inhibition; Q14191; WRN helicase unwinding, fluorescent forked duplex, kinetic; Potency, µM (highest dose often 114 µM), without a hit: at the top dose activity change, negative = inhibition, actives largely listed as inhibitors; 360,000 compounds, 0.46% hits; AID 651768; also: potency is read from the fitted curve at half-maximal effect; % is scaled to controls: 0 for no effect and ±100 for the full control effect; nearly all actives have a fitted effect of over 55% in size
Target sequence (Q14191 whole entry, looked up): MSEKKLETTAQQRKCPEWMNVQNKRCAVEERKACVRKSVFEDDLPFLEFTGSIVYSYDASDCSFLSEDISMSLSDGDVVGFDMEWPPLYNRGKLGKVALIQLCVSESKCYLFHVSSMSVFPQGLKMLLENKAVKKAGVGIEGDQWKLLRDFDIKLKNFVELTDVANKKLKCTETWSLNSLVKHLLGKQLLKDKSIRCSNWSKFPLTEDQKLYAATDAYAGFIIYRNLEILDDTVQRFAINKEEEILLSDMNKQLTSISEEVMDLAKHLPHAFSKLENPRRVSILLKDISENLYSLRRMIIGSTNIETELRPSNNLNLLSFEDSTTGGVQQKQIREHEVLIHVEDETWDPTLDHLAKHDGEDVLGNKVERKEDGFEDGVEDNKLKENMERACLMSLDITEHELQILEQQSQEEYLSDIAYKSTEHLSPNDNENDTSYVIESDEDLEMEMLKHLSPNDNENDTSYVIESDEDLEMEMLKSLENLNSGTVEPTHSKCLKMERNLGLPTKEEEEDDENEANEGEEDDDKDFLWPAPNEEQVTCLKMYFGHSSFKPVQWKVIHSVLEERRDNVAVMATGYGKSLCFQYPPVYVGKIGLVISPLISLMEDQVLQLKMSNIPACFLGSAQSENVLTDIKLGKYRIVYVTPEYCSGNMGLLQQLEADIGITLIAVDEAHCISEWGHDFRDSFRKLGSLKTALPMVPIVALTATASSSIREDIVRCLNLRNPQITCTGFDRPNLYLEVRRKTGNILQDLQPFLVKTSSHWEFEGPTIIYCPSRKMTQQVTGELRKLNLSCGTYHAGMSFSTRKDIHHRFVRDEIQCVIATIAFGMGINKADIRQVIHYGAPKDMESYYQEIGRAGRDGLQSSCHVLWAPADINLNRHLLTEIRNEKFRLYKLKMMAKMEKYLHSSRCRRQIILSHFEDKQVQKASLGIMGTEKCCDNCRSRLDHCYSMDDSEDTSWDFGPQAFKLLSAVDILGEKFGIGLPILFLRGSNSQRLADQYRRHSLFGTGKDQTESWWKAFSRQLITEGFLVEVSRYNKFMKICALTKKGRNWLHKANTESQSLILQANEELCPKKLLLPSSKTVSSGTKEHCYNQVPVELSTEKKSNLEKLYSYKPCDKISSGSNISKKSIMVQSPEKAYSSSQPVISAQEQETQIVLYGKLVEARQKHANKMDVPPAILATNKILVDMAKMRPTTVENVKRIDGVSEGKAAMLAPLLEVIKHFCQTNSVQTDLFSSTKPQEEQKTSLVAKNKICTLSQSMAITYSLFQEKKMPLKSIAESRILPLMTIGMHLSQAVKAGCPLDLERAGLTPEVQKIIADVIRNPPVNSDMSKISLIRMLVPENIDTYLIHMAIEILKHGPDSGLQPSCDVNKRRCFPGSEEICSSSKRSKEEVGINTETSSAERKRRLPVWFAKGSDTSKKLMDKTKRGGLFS
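Fluorescence dequenching readout, ex 525 nm/em 598 nm, kinetic mode: forked duplex DNA (100 nM final) with adjacent fluorophore and quencher unwound by WRN (20 nM final) with 2 mM ATP. Compound preincubation 15 min, room temperature.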
POLB inh: DNA polymerase beta (human) inhibition; P06746; Pol beta primer extension/strand displacement, fluorescence kinetic; AID 485314; Potency, µM (series often up to 114 µM), for inactives: top-dose activity change, negative = inhibition, hits mostly inhibitors; 340,000 compounds, 1.3% hits; also: potency is read from the fitted curve at half-maximal effect; % is scaled to controls: 0 for no effect and ±100 for the full control effect
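Pol beta (10 nM) and compounds were preincubated 15 min at room temperature, then 50 nM substrate (final) started primer extension/strand displacement. Reads were taken at 0 and 10 min; concentration-response data were fitted to a four-parameter Hill equation.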
PI5P4K alpha inh: blocks human PI5P4K alpha kinase activity. P48426. max response, %. PI5P4Kalpha enzyme, ADP-Glo luminescence, 60 min; hits give low values. 330,000 compounds, 1.2% hits; active = max response of -50% or lower; inconclusive = between -30% and -50%; inactive = -30% or higher; also: value at the top dose of about 77 µM; % is scaled to controls: 0 for no effect and ±100 for the full control effect
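Human PI5P4Kalpha with substrate in 0.038 M HEPES pH 7.4, 0.28 mM EGTA, 0.1% CHAPS, 5% DMSO; reaction started with 5 microM ATP (final), 60 min at room temperature. ADP formed read by ADP-Glo luminescence.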
An asterisk follows results filed as active; ? = inconclusive; . = no result shown; [ ] = remark or other dose. An excerpt weighted towards active compounds, which were near 2.8% of everything screened. Unless noted, calls follow the shape of the dose curve; as a rule, active = well fitted curve in the direction sought with a large enough effect; inconclusive = small, poorly fitted or top-dose-only effect, or another doubt; inactive = no such curve, though single readings can be large; an effect the other way counts as inactive or inconclusive.

SMILES | POLH inh | POLI inh | Pol kappa inh | WRN inhibitor | POLB inh | PI5P4K alpha inh
COc1cc(/C=C2\SC(N)=NC2=O)ccc1OCC(=O)Nc1ccc(C)cc1 | ? | 79.4µM* | -41.9% | -9.4%[11.6 µM] | 3.55µM* | -7.4
O=S(=O)(O)c1cccc2cccc(Nc3ccccc3)c12 | 20µM* | 28.2µM* | ? | 2.8%[11.6 µM] | . | ?
O=C(NC1CCN(Cc2ccc(Cl)c(Cl)c2)CC1)c1ccccc1 | -16.1% | -7.0% | -5.5% | 3.4% | 30.8% | -2.8
O=C(N/N=C/C(Cl)=C/c1ccc([N+](=O)[O-])cc1)C(=O)Nc1cccc(C(=O)O)c1 | 50.1µM* | ? | 12.1% | -5.9% | ? | 0.0
COc1cc(/C=N/Nc2ccc(Cl)c(C(=O)O)c2)ccc1OC(=O)c1ccc(F)cc1 | 79.4µM* | ? | -32.3% | -13.3%[11.6 µM] | -9.4% | -4.8
COc1cc(/C=C/C(=O)OCC(=O)Nc2ccc(S(N)(=O)=O)cc2)ccc1O | 50.1µM* | ? | ? | -13.6% | 1.3% | -22.6
O=C1/C(=C/c2ccc(O)c(O)c2)SC(=S)N1Nc1ccccc1 | 7.94µM* | 14.1µM* | -42.2% | ? | -12.5% | -60.7*
O=C(COC(=O)CCCc1nc2ccccc2s1)Nc1ncc(Cl)cc1Cl | ? | 95.9% | 0.0% | -13.7% | 39.8µM* | -29.2
COc1cc(/C=C2\SC(=O)N(c3ccccc3Cl)C2=O)cc([N+](=O)[O-])c1O | 56.2µM* | ? | -11.6% | -15.6%[11.6 µM] | 89.1µM* | -53.4*
COc1ccc(C2C(C#N)=C(N)OC(C(C)(C)C)=C2C#N)cc1OC (stereo unspecified) | -11.4% | 1.6% | -5.8% | -2.2% | -0.3% | -9.0
O=C(c1ccc2c(=O)n3c(nc2c1)CCCCC3)N1CCc2ccccc21 | -3.8% | 29.2% | -2.6% | -4.6% | -4.2% | 7.3
COc1ccc(CCn2c(=S)[nH]c3cc(C(=O)NCc4ccco4)ccc3c2=O)cc1OC | ? | 3.3% | -12.4% | -16.1% | 22.4µM* | -26.6
Cc1cc(Nc2cccc(C(F)(F)F)c2)nc2ccc(NC(=O)c3ccc(N(C)C)cc3)cc12 | -20.2% | ? | -11.6% | . | -16.4% | .
O=C(Cn1sc2ccccc2c1=O)Nc1ccc(F)cc1 | -3.7% | . | . | -0.7% | . | -91.5*
C=CCn1c(SCc2nc3sc(C(=O)O)c(C)c3c(=O)[nH]2)nnc1-c1ccc(F)cc1 | ? | -10.7% | -16.9% | -13.0% | 8.2% | ?
CC1CN(c2ccccc2)c2nc3c(c(=O)[nH]c(=O)n3C)n2C1 (stereo unspecified) | -8.3% | 1.3% | -8.0% | 13.9% | 31.2% | 0.1
CC(OC(=O)c1ccccn1)C(=O)Nc1ccc2c(c1)OCCO2 (stereo unspecified) | -2.3% | 11.3% | 5.8% | 4.3% | . | -0.9
CC1=NN(c2ccccc2)C(=O)/C1=C\C=C\c1ccccc1 | 79.4µM* | ? | -15.7% | -14.4%[11.6 µM] | ? | 17.2
O=C(NCC(c1ccc2c(c1)OCO2)N1CCOCC1)C(=O)Nc1ccccc1 (stereo unspecified) | -0.1% | 17.8µM* | -7.6%[60.1 µM] | . | 18.1% | .
Cc1noc(NS(=O)(=O)c2ccc(NC(=O)C(Cl)(Cl)Cl)cc2)c1C | -11.1% | 10.6% | -7.7% | -1.1% | 5.0% | 2.0
C=CCn1c(SCC(=O)Nc2ccc(C(=O)O)cc2)nc2sc(C)c(C)c2c1=O | -8.9% | -9.4% | -8.9% | -1.9% | . | -60.0*
CC1(c2ccc3c(c2)OCCO3)NC(=O)N(CC(=O)c2ccc[nH]2)C1=O (stereo unspecified) | ? | ? | -11.2% | -16.4% | . | -53.2*
CCCCCNC(=O)C(c1ccc(C(F)(F)F)cc1)n1c(=O)c(-c2ccco2)nc2ccccc21 (stereo unspecified) | . | . | . | 0.0% | . | -60.2*
COc1cccc(-c2cnc3c(NC=O)cc(-c4ccccc4)cn23)c1 | . | . | . | -6.7%[57.1 µM] | . | ?
CCN(C[C@H]1N[C@@](Cc2ccccc2)(C(=O)OC)[C@H]2C(=O)N(C)C(=O)[C@@H]12)S(=O)(=O)c1ccc(-c2ccccc2)cc1 | -22.4% | 41.0% | 4.2% | 0.3% | . | -3.8
SMILES | POLH inh | POLI inh | Pol kappa inh | WRN inhibitor | POLB inh | PI5P4K alpha inh
COc1ccc2cc(C3(C)NC(=O)N(CC(=O)N4CCCCC4)C3=O)ccc2c1 (stereo unspecified) | -17.4% | 15.0% | -11.7% | 5.7% | . | 0.2
CC1CCN(S(=O)(=O)c2nnc(NC(=O)c3cccc(Cl)c3)s2)CC1 | -12.2% | 2.7% | -2.1% | -4.1% | 2.5% | 0.0
COn1c2c(c3c4no[n+]([O-])c4ccc31)CCCC2 | -7.6% | -1.7% | -9.2% | 77.2% | -16.2% | .
CCOc1cc(/C=C2/C(=O)N(c3ccccc3)N=C2C)ccc1OC(=O)c1cccs1 | -9.8% | 0.355µM* | -4.4% | -27.9%[11.6 µM] | 16.5% | .
COc1cc2cc(Oc3ccc4ccc(=O)oc4c3)c(=O)oc2cc1OC(=O)C=C(C)C | . | . | . | . | 14.1µM* | .
NC(=O)C1CCN(CC(=O)NC(=O)NC2CCCC2)CC1 | -16.2% | 15.4% | -5.6% | 0.9% | -9.5% | -2.8
COc1cccc(-c2[nH]nc3c2C(c2ccoc2)C(C#N)=C(N)O3)c1 (stereo unspecified) | ? | ? | -15.6% | ? | 35.5µM* | .
Cc1ccnc2nc(C(=O)OCC(=O)c3c[nH]c4ccccc34)nn12 | -4.1% | -12.1% | -6.0% | -1.6% | -1.9% | -11.8
COCCCNc1nc(N)c([N+](=O)[O-])c(Nc2cc(OC)ccc2OC)n1 | 6.4% | 51.9% | -11.1% | -4.2% | 3.3% | 2.4
Cc1ccc2[nH]c3c(N4CCc5ccccc5C4)ncnc3c2c1 | -27.9% | 39.1% | -6.8% | -17.8% | 0.2% | -14.9
COc1cc(/C=C2\SC(c3ccccc3)=NC2=O)cc(Cl)c1O | ? | 38.8% | -17.4% | ? | -3.6% | -98.7*
CCN(CC(=O)Nc1ccc2c(c1)OCCO2)C(=O)COc1ccc(C(C)=O)cc1 | -13.6% | . | . | 0.8% | . | -0.3
